Compound activity from PubChem.
CYP2C9 activ = human CYP2C9 activators, primary screen, biochemical, luminescence; recombinant CYP2C9, luciferin-H conversion; active compounds read high; factor 1 = untreated enzyme, 0 = blocked; Cytochrome P450 2C9 (Homo sapiens), P11712; activation factor at 5 µM; AID 1024, 2008; 96,000 compounds, 1.4% hits;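 active = activation factor of 2 or more for CYP2C9 at a 5 µM dose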
CYP2C9 inh = blockers of cytochrome P450 2C9 activity – biochemical, luminescence, ADME assay, primary screen | P11712 | CYP2C9 Supersomes, luciferin-H conversion | inhibition, % at 5 µM | 96,000 compounds, 20% hits | AID 777, 2007;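 active = blocking of liver enzyme CYP2C9 beyond about 50% at 5 µM, limit read from the data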
CYP2C19 act = human CYP2C19 activators, primary screen, biochemical, luminescence; AID 1025, 2008; Cytochrome P450 2C19 (Homo sapiens), P33261; recombinant CYP2C19, luciferin-H EGE luminescence; active compounds read high; 0 = fully inhibited enzyme, 1 = untreated enzyme; activation factor at 5 µM; 96,000 tested, under 10 active;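 active = activation factor of at least 2 at 5 µM in the primary screen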
PLAP act = PLAP enzyme activators, biochemical, luminescence, HTS; purified PLAP enzyme, luminescent substrate read-out; active compounds read high; activation fold at 20 µM; 96,000 compounds, 1.2% hits; in the data active = activation fold above about 2
Target sequence (P05187 whole entry, looked up): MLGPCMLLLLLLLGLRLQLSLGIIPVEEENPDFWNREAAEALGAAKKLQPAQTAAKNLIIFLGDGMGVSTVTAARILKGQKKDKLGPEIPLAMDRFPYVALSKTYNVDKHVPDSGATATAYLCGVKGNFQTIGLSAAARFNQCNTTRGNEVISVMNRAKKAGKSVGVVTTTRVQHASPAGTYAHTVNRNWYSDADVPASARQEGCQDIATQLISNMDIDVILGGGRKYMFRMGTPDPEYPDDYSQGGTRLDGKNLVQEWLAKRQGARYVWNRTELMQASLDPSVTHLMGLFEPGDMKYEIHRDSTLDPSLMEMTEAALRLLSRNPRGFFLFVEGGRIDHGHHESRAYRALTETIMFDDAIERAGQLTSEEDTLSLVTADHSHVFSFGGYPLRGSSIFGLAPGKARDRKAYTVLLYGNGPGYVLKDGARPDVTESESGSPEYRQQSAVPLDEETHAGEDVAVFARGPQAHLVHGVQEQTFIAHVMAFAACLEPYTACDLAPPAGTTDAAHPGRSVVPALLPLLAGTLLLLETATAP
CYP2C19 inhib = blockers of cytochrome P450 2C19 activity – biochemical, luminescence, ADME assay, primary screen; inhibition, % at 5 µM; CYP2C19 Supersomes, luciferin-H EGE luminescence, 30 min; 96,000 compounds, 21% hits; P33261;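 active = CYP2C19 inhibition above a set limit at 5 µM in the primary screen, cut at about 50% in these data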
Hits are given with their value; 0 = inactive; - = no result shown. Only some compounds are listed: those with a hit (about 31% of all), similar ones and a draw of the others.

SMILES	CYP2C9 activ	CYP2C9 inh	CYP2C19 act	PLAP act	CYP2C19 inhib
CCCc1cc(C(=O)NCC(C)C)no1	0	0	0	0	0
CCOCCCNC(=O)c1ccc(NC(C)=O)cc1	0	0	0	0	0
CSc1cccc(NC(=O)CN(c2cc(C)ccc2C)S(C)(=O)=O)c1	0	55.7	0	0	84.8
Cc1ccc(-n2nnnc2-c2cnc3cc4c(cc3c2C)OCO4)cc1	0	0	0	0	0
COc1ccc(C(=O)N2CCC(C(=O)NCc3ccccn3)CC2)cc1	0	0	0	0	0
COc1cc(NC(=O)C2CC2)c(C(=O)O)cc1OC	0	0	0	0	0
CCN(CC)CCc1c(C)[nH]c(C(=O)OCc2ccccc2)c1C	0	0	0	0	0
O=C(Nc1cc(C(F)(F)F)ccc1N1CCCCC1)c1cccc([N+](=O)[O-])c1	0	56	0	0	0
Cc1ccc(S(=O)(=O)/N=C(/Nc2nc(C)cc(C)n2)N2CCOCC2)cc1	0	0	0	0	0
O=C(Nc1ccc2c(c1)nc1n2CCOC1)c1ccccc1	0	0	0	0	0
COc1ccc(S(=O)(=O)N2CCc3ccccc3C2)cc1OC	2.4	0	0	0	91
O=Cc1cn(-c2ccccc2)nc1-c1cc2c(ccc3ccccc32)oc1=O	0	0	0	0	0
Cn1c2ccccc2c(=O)c2c(=O)n(C3CCCCC3)c(-c3cccs3)nc21	0	95	0	0	0
COC(=O)NCc1ccc(S(=O)(=O)N2CCOCC2)cc1	0	0	0	0	0
O=C(COc1ccc(Cl)cc1Cl)NCc1ccco1	0	0	0	0	0
CC(=O)Nc1ccc(S(=O)(=O)N(CCO)Cc2ccccc2)cc1	0	71	0	0	56
CO/N=C(\c1nonc1N)N1CCN(c2ccc([N+](=O)[O-])cc2Cl)CC1	0	0	0	0	0
CC1=C(C(N)=O)C(c2cccc(OCc3ccccc3)c2)n2nnnc2N1 (configuration not stated)	0	0	0	0	0
Cn1cc(CNC(=O)COc2ccc(Cl)cc2Cl)cn1	0	0	0	0	89
O=C(CCCCn1c(=O)c2ccccc2n(CC(=O)Nc2cccc(F)c2)c1=O)NCc1ccco1	0	75	0	0	0
c1ccc(-c2oc3ncnc(NCCN4CCOCC4)c3c2-c2ccccc2)cc1	0	98	0	0	83
Cc1cccc(C(=O)NC(=S)Nc2ccc(Cc3ccncc3)cc2)c1	0	92	0	0	89
Cc1ccc(S(=O)(=O)N2CCCCC2C(=O)N2CCN(Cc3ccccc3)CC2)cc1 (configuration not stated)	2.9	0	0	0	85
Cc1ccc(S(=O)(=O)c2c(C)nn(C(C)(C)C)c2OC(=O)c2ccc(Br)o2)cc1	0	95	0	0	70
CCCCCOC(=O)c1[nH]c2c(c1C)C(=O)C(C(=O)OC)C(C)C2 (configuration not stated)	0	0	0	0	0
SMILES	CYP2C9 activ	CYP2C9 inh	CYP2C19 act	PLAP act	CYP2C19 inhib
CCOC(=O)C1=C(CSc2nc3c(cc2C#N)CN(C)CC3)OC(N)=C(C#N)C1c1ccccc1 (configuration not stated)	0	0	0	0	0
Cc1ccc2nc(CSc3nc(C)ccc3C#N)[nH]c2c1	0	0	0	2.2	58.1
O=C(CN1CCN(S(=O)(=O)c2ccc(F)cc2)CC1)Nc1ccc2c(c1)OCCO2	0	0	0	0	0
CCC/C(O)=C1\C(=O)CCCC1=NC(C)C(=O)O (configuration not stated)	0	0	0	0	0
O=S(=O)(NC(=NC1CCCC1)C(F)(F)F)c1ccccc1	0	0	0	0	66
CCOc1ccc(C2C(C#N)=C(C)NC3=C2C(=O)c2ccccc23)cc1 (configuration not stated)	0	97.2	0	0	98.8
O=C(CCSCc1ccccc1Cl)N1CCN(c2cccc(Cl)c2)CC1	0	62.8	0	0	0
O=C(c1cccc(Br)c1)c1cn(-c2ccccc2)nc1C(=O)c1ccccc1	0	0	0	0	0
CCCn1c(SCC(=O)N2CCCc3ccccc32)nc2c1c(=O)n(C)c(=O)n2C	0	79	0	0	0
CNc1nc(Oc2ccc(=O)n(C)n2)nc(N2CCOCC2)n1	0	0	0	0	0
COC(=O)c1cc(NC(=O)CC2SC(=Nc3ccccc3)N(CCc3c[nH]c4ccccc34)C2=O)cc(C(=O)OC)c1 (configuration not stated)	0	81	0	0	0
Cc1nc(CSc2nnc3scc(-c4ccc(Cl)cc4)n23)cs1	0	0	0	0	60.5
CCOc1cc(CNCCc2ccc(S(N)(=O)=O)cc2)cc(Cl)c1OCc1ccccc1	0	0	0	0	0
Cc1ccc(S(=O)(=O)N2CCC(C(=O)NCCN3CCCCCC3)CC2)cc1	0	0	0	2.1	0
C=CCn1c(CCNC(=O)c2cccs2)nnc1SCC(=O)c1ccc(Br)cc1	0	72	0	0	51
Fc1ccc(Cn2c(SCc3ccc(F)c(C(F)(F)F)c3)nnc2C(F)(F)F)cc1	0	56	0	0	64
O=C(COC(=O)c1cc(-c2ccc(Cl)s2)nc2ccccc12)NCc1ccco1	0	0	0	0	0
Cc1cc2n(n1)C(c1ccc(N(C)C)cc1)Nc1ccccc1-2 (configuration not stated)	0	0	0	0	0
O=c1c(C(c2nnnn2C2CCCCC2)N2CCCCC2)coc2ccc(Cl)cc12 (configuration not stated)	0	0	0	0	51.7
CN(Cc1cccc(F)c1)C(=O)c1ccc(S(=O)(=O)C(F)F)cc1	0	0	0	0	59
CCCc1cc(=O)[nH]c(Nc2ccc(OC)c(Cl)c2)n1	0	72.4	0	0	0
Cc1cc(NC(=O)CSc2nnc(-c3ccoc3C)n2N)no1	0	0	0	0	0
CCCc1nccn1S(=O)(=O)c1cc(OC)ccc1OC	0	56	0	0	90
Cc1sc2ncn(CC(=O)NCCN3CCOCC3)c(=O)c2c1S(=O)(=O)N1CCC(C)CC1	0	0	0	0	0
O=C(CSc1nnc(-c2ccccc2)o1)c1nnc(-c2ccccc2)o1	0	74	0	0	0
Fc1ccc(-c2nnc(NC3=NCCCCC3)o2)cc1	0	0	0	0	56
Cc1cccc(-n2c(C)cc(/C=N/NC(=O)c3ccc(CN4CCOCC4)cc3)c2C)c1	0	76.9	0	0	0
COc1ccc(-c2c(-c3ccc(O)cc3O)n[nH]c2C)cc1OC	0	92	0	-	100
